Only some compounds are listed: those with a hit (about 1.8% of all), similar ones and a draw of the others.
KAT2A inh: GCN5L2 (KAT2A) acetyltransferase inhibition; 0.21% of 390,000 active; AID 504327; Q92830; Potency, µM (highest dose often 58.9 µM), hits mostly inhibitors; GCN5L2 HAT assay, ThioGlo1 CoA-SH fluorescence
Target sequence (Q92830 whole entry, looked up): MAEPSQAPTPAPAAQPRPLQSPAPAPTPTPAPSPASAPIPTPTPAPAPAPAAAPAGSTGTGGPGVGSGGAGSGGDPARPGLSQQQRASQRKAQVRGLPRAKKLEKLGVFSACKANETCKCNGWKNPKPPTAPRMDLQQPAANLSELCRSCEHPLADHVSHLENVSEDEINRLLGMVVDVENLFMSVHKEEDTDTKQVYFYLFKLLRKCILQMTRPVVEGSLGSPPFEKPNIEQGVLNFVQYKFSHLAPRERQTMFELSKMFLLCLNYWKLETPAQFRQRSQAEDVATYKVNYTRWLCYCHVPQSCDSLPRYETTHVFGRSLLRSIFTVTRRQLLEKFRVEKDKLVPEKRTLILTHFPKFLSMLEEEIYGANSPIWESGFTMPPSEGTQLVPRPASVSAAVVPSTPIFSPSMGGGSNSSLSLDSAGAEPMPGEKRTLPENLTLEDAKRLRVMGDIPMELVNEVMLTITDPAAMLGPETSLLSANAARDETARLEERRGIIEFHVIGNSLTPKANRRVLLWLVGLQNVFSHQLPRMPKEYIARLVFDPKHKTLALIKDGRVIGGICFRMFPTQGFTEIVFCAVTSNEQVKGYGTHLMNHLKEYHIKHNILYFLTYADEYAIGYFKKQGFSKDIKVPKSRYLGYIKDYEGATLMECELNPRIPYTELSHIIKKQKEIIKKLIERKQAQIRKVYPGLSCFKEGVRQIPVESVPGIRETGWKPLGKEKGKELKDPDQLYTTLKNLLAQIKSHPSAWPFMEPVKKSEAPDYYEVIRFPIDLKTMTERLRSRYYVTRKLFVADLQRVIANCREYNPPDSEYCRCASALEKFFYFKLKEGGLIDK
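Enzyme at 20nM final was mixed with library compounds for 15 min at room temperature. Peptide H3(1-25) at 75uM, acetyl-CoA at 70uM and ThioGlo1 at 50uM were then added. Plates were read immediately and after 20 min (Ex340nm/Em540nm).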
TrxR1 inh: blocks rat thioredoxin reductase 1; O89049; recombinant rTrxR1, NADPH fluorescence consumption, selenite substrate; Potency, µM (series often up to 114 µM), actives largely listed as inhibitors; 1% of 390,000 active; AID 588453; note: nearly all actives have a fitted effect of over 65% in size
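Rat TrxR1 (90 nM in the dispensed reagent) was pre-reduced with 400 uM NADPH for 5 min at room temperature, then incubated with compound for 15 min. After 400 uM selenite was added, NADPH fluorescence (Ex 340/Em 450 nm) was followed for 8 min.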
TrxR1 substrate: is turned over as a substrate by rat TrxR1; O89049; purified TrxR1 substrate turnover, NADPH consumption readout; Potency, µM (doses to about 114 µM); 0.01% of 390,000 active; note: nearly all actives have a fitted effect of over 50% in size
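Rat TrxR1, dispensed at 90 nM, was prereduced with 400 uM NADPH (final) for 5 min at ~22 deg C, then incubated with compound 15 min before 400 uM selenite. A first-read NADPH fluorescence drop versus no-compound background flagged substrates.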
VDR inhibitor: vitamin D3 receptor (human) inhibition | P11473 | Potency, µM, usual class: inhibitors | 0.93% of 400,000 active | VDR-SRC2-3 peptide fluorescence polarization, 2 h
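Signal is fluorescence polarization, reporting how far test compounds block the interaction of VDR with the SRC2-3 coregulator peptide after a 2 h room-temperature incubation.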
Each line names hits and unclear results; the compound was inactive in the other large screens. Calls come from the whole dose curve; as a rule, active = well fitted curve in the direction sought with a large enough effect; inconclusive = small, poorly fitted or top-dose-only effect, or another doubt; inactive = no such curve, though single readings can be large; an effect the other way counts as inactive or inconclusive.

CC1(C)O[C@H]2CC(=O)OC[C@@]23C1CC(=O)[C@]1(C)C3CC[C@@]2(C)[C@H](c3ccoc3)OC(=O)[C@H]3O[C@]321 (some centres not stated)	none
O=C(c1nc[nH]c1C(=O)N1CCc2ccccc2C1)N1CCc2ccccc2C1	none
CN(C)c1ccc(-c2nccc(NCc3cccs3)n2)cc1	none (no result: TrxR1 inh, TrxR1 substrate)
O=C(C[n+]1ccccc1Cl)c1ccccc1	none (no result: KAT2A inh, VDR inhibitor)
CC(C)(C)n1ncc2c(=O)n(Cc3cccc(C(F)(F)F)c3Cl)cnc21	none (no result: KAT2A inh, VDR inhibitor)
COC(=O)CC1C(=O)NC2CCCCC2N1C(=O)CCl (configuration not stated)	TrxR1 inh 20µM
C=CCCC1CN(CCCC)S(=O)(=O)c2c(F)cccc2O1 (configuration not stated)	VDR inhibitor 89µM (no result: KAT2A inh)
CCc1cccc(NC(=O)COC(=O)c2ccccc2OCc2ccccc2Br)c1	none (no result: KAT2A inh, VDR inhibitor)
COC(=O)c1c(S(C)(=O)=O)nc(-c2ccccc2)[nH]c1=O	TrxR1 inh 40µM
O=[N+]([O-])c1cc2no[n+]([O-])c2cc1N1CCCCC1	TrxR1 inh inconclusive, VDR inhibitor 40µM (no result: KAT2A inh)
CN(Cc1ccccc1)C(=O)c1nc[nH]c1C(=O)N1CCc2ccccc2C1	TrxR1 inh 40µM
COc1ccc(CNCCc2ccc([N+](=O)[O-])cc2)c(OC)c1OC	none
Cc1ccc(C)n1-c1nc(=S)[nH][nH]1	KAT2A inh 18µM, VDR inhibitor 32µM
O=C(C[n+]1cccc(I)c1)c1ccc(F)cc1	none (no result: KAT2A inh, VDR inhibitor)
O=C1CC(c2ccco2)CC2=C1C(c1ccc(O)cc1)n1nc(C(F)(F)F)nc1N2 (configuration not stated)	none (no result: KAT2A inh)
CCOC(=O)c1sc(NC(=O)C2c3ccccc3Oc3ccccc32)c(C(=O)OCC)c1C	KAT2A inh inconclusive
COCCn1c(=NC(=O)CCS(=O)(=O)c2ccccc2)sc2ccccc21	TrxR1 inh 7.1µM (no result: KAT2A inh)
O=C(Cn1c(=O)oc2cc(S(=O)(=O)NCc3ccccc3)ccc21)NCc1ccc(F)cc1	none
CCc1cccc(NC(=O)CSC2=NS(=O)(=O)c3ccccc32)c1	TrxR1 inh 3.2µM, VDR inhibitor 13µM
C=C1C=C(C(F)F)n2ncc(C(=O)Nc3ccc(Br)cc3C(F)(F)F)c2N1	none (no result: KAT2A inh, VDR inhibitor)
O=C(Nc1ccc(Nc2ccccc2)cc1)C(Cl)Cl	none
Cc1c(Cl)cccc1NS(=O)(=O)c1ccccc1	none (no result: KAT2A inh)
Cc1cc(NS(=O)(=O)c2ccc(NC(=S)NC(=O)c3ccc(Br)cc3)cc2)no1	TrxR1 inh 44.7µM
C=CCn1c(SCC(=O)NCCCC)nc2scc(-c3ccco3)c2c1=O	TrxR1 inh 45µM, VDR inhibitor inconclusive
CC1(C)CC[C@]2(C(=O)O)C(O)C[C@@]3(C)C(=CCC4[C@@]5(C)CCC(O)C(C)(C)C5CC[C@@]43C)C2C1 (some centres not stated)	none (no result: TrxR1 inh, TrxR1 substrate)
Cc1ccccc1CN1Cc2cccc3c2[C@H](C=CC3)CC1=O	none (no result: KAT2A inh, VDR inhibitor)
Cc1ccccc1-c1nc(CS(=O)CC(=O)NC(C)CCc2ccccc2)c(C)o1 (configuration not stated)	TrxR1 inh 2.2µM
C#CC(=O)N(c1ccc(OC)c(OC)c1)C(C(=O)NC1CCCC1)c1cccs1 (configuration not stated)	TrxR1 inh 3.2µM
CCOC(=O)C(NC(=O)CCl)(Nc1sc(C)c(CC)c1C#N)C(F)(F)F (configuration not stated)	TrxR1 inh 56µM
CCOC(=O)c1c(NC(=S)Nc2ccccc2)sc2c1CC(C)(C)SC2	TrxR1 inh inconclusive
O=C(Nc1ccc2oc(-c3cccnc3)nc2c1)c1ccco1	TrxR1 inh inconclusive
COc1ccc(NC(=O)CN(c2cc(C)cc(C)c2)S(=O)(=O)c2c(C)n[nH]c2C)cc1	VDR inhibitor 89.1µM
CCCCN1CCc2c([nH]c3c(C)cccc23)C1=O	VDR inhibitor 14µM
Cc1cc(C)n(C(=O)CNC(=O)c2cccc(Br)c2)n1	none
NS(=O)(=O)c1ccc2c(c1)C(=NO)c1cc(S(N)(=O)=O)ccc1-2	none
c1ccc(CNc2nc3ccccc3[nH]2)cc1	none
Cc1ccc(Nc2c(-c3ccc(C)o3)nc3ccccn23)cc1	TrxR1 inh inconclusive (no result: KAT2A inh)
COc1ccc(-c2nc3ccc(NC(=O)COC(C)=O)cc3c(=O)n2Cc2ccccc2)cc1COc1ccc(NC(C)=O)cc1	TrxR1 inh 35µM (no result: KAT2A inh)

Screening data from PubChem.
